# Reference: PubChem BioAssay (EPA / NIEHS)
# Calls of active or inactive are those of the source. How the source made its calls: active means hit-call score of the fitted dose curve at least 0.9, where 1 is the maximum; inactive means score below 0.9.
# Assay: ATG_TCF_b_cat_CIS: Attagene CIS-FACTORIAL HepG2 Assay for human T-Cell-Factor with beta-catenin (TCF/b-cat) (AID 2282965)
# Settings: HepG2 TCF/beta-catenin cis-reporter transcription, actives raise or lower the signal
# Method in brief: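 Endogenous transcription factor activity is captured through cis-promoter reporter constructs transiently introduced into human HepG2 liver cells. Induced reporter mRNA is measured after 24 h and fitted bidirectionally relative to DMSO.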
Structure (SMILES),outcome,AC50
FC1CC(F)(F)C(F)(F)C1(F)F (stereo unspecified),inactive,–
C=C(C)C(=O)OCC(F)(F)C(F)(F)C(F)(F)F,inactive,–
Cc1ccc(S(=O)(=O)NCl)cc1,inactive,–
CO[Si](OC)(c1ccccc1)c1ccccc1,inactive,–
C=C(C)C(=O)OCCC(F)(F)C(F)(F)C(F)(F)C(F)(F)C(F)(C(F)(F)F)C(F)(F)F,inactive,–
CC(C)(C)c1ccc(OC2CCCCC2O)cc1 (stereo unspecified),inactive,–
CC(C)=CCCC(C)CCOC(=O)C(C)C (stereo unspecified),inactive,–
O=S(=O)(OCC(F)F)C(F)(F)F,inactive,–
FC(F)(F)C(F)(F)CNCC(F)(F)C(F)(F)F,inactive,–
OCC(F)(F)C(F)(F)C(F)(F)C(F)(F)C(F)(F)C(F)F,inactive,–
CN(C)Cc1ccccc1O,inactive,–
CC(C)OC(=O)c1ccccc1C(=O)OC(C)C,inactive,–
O=C(O)C(F)(OC(F)(F)C(F)(OC(F)(F)C(F)(F)C(F)(F)F)C(F)(F)F)C(F)(F)F (stereo unspecified),inactive,–
C(=C(c1ccccc1)c1ccccc1)c1ccccc1,inactive,–
c1ccc(-c2ccccc2-c2ccccc2)cc1,inactive,–
FC(F)(F)C(F)(F)C(F)(F)C(F)(F)CCI,inactive,–

Structure (SMILES),outcome,AC50
O=C(C=Cc1ccccc1)OCC=Cc1ccccc1,inactive,–
N=C(N)C(F)(F)C(F)(F)C(F)(F)C(F)(F)C(F)(F)C(F)(F)C(F)(F)F,inactive,–
CCCCCCOC(=O)c1ccccc1,inactive,–
O=C(O)C(F)(F)C(F)(F)C(F)(F)C(F)(F)C(F)(F)C(F)(F)C(F)(F)C(F)(F)C(F)(F)C(F)(F)C(F)(F)C(F)(F)F,–,100 µM (active)
CCCCOCCOCCOC(=O)CCCCC(=O)OCCOCCOCCCC,inactive,–
CCN(CC)c1ccc2c(C)cc(=O)oc2c1,inactive,–
C=CC(=O)OCC(F)(F)C(F)(F)C(F)(F)C(F)(F)COC(=O)C=C,–,44.9 µM (active)
CC(Cc1ccc(O)c(O)c1)C(C)Cc1ccc(O)c(O)c1 (stereo unspecified),–,18.7 µM (active)
CCCCCCOC(=O)c1ccccc1O,inactive,–
FC(F)(I)C(F)(F)C(F)(F)C(F)(F)I,inactive,–
C=CC(F)(F)C(F)(F)C(F)(F)C(F)(F)C(F)(F)C(F)(F)C(F)(F)C(F)(F)F,inactive,–
CCC(=O)OCCc1ccccc1,inactive,–
OC[C@@H](O)[C@@H](O)[C@H](O)[C@@H](O)CO,inactive,–
Nc1cc(Cl)c(N)c(Cl)c1,inactive,–
C1COCCN1,inactive,–
